Test systems include NCI-H226 lung; NCI-H322M lung; HOP-62 NSCLC; NCI-H460 lung; HOP-92 NSCLC; NCI-H522 lung; A549/ATCC NSCLC; 786-0 renal; COLO 205 colon.
Common to all, as to experiment: NCI-60 one-dose screen, 48 h (100 = growth as untreated, 0 = no growth, -100 = all killed)
Common to all, as to conditions: 10 µM

About 83,000 compounds went through this panel and 20% of them were active in at least one assay; those are over-represented in the sample as a whole.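 Single-dose data. Exposure time 48 hours. Values below 10 considered active.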 Activity calls are given as the source filed them.

As for `CN1CCN(c2ccc(C(=O)/C=C/c3ccc(OC(F)F)cc3)cc2)CC1`, the growth with NCI-H226 lung was 27.7% (inactive); with NCI-H322M lung, 70.6% (inactive); in the assay with HOP-62 NSCLC it was 95.6% (inactive); in the assay on NCI-H460 lung it was 49.2% (inactive); in the assay on HOP-92 NSCLC, 61.6% (inactive); with NCI-H522 lung it was 83.5% (inactive). Further, the growth is 40.2% (inactive) with A549/ATCC NSCLC, 61.6% (inactive) in the assay with 786-0 renal and 34.8% (inactive) with COLO 205 colon.

As to `CCOC(=O)C1=C(N)N(c2ccccc2)C2=C(C(=O)CC(C)(C)C2)C1c1ccc(Cl)cc1` (stereo unspecified), the growth in the assay on NCI-H226 lung is 70.4% (inactive); in the assay with NCI-H322M lung, 64.9% (inactive); in the assay with HOP-62 NSCLC, 80.7% (inactive); with NCI-H460 lung, 13% (inactive); in the assay on HOP-92 NSCLC, 69.5% (inactive); in the assay on NCI-H522 lung it was 38.4% (inactive). Also, the growth was 33.9% (inactive) with A549/ATCC NSCLC, 67.3% (inactive) in the assay with 786-0 renal and -17.7% (active) in the assay on COLO 205 colon.

Consider `Cc1ccc(-c2cc(C(=O)N=Nc3c(O)[nH]c4ccccc34)c3ccccc3n2)cc1`, for which the growth is 47% (inactive) in the assay with NCI-H226 lung; 69.8% (inactive) in the assay on NCI-H322M lung; 66.2% (inactive) with HOP-62 NSCLC; -35.8% (active) in the assay on NCI-H460 lung; 21.6% (inactive) with HOP-92 NSCLC; 56.6% (inactive) with NCI-H522 lung. The growth with A549/ATCC NSCLC is 2.51% (active); with 786-0 renal, 35.8% (inactive); in the assay with COLO 205 colon it was -5.04% (active).

With `C#CCNC(=O)[C@]12CCC(C)(C)C[C@H]1C1=CC[C@@H]3[C@@](C)(CCC#N)[C@H](C(=C)C)CC[C@@]3(C)[C@]1(C)CC2`, the growth was 76.5% (inactive) in the assay on NCI-H226 lung; 77.1% (inactive) in the assay with NCI-H322M lung; 68.5% (inactive) in the assay with HOP-62 NSCLC; 66.9% (inactive) with NCI-H460 lung; 26.4% (inactive) in the assay with HOP-92 NSCLC; 64.5% (inactive) in the assay on NCI-H522 lung. Further, the growth was 40.1% (inactive) in the assay on A549/ATCC NSCLC, 74.6% (inactive) with 786-0 renal and 68% (inactive) with COLO 205 colon.

(Values after PubChem BioAssay (NCI).)
